Assay results published in PubChem BioAssay AID1159580 (chemical genetic matrix, 2015).
Out of some 5,500 compounds screened, about 2,000 (36%) were called active. Inconclusive results (about 18%) are left out. Cut-off read from the data, not from the text of the source: active = normalized growth mostly below about 0.91 (no sharp cut-off); inconclusive = no clear call, values can overlap the other calls; inactive = mostly above about 0.92. The list shows a part of the results.

Experiment: chemical genetic growth profiling, strain panel (AID 1159580);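 note: tested at 20 µM; growth read once vehicle control cultures reached saturation at 30 °C; 1 = growth at the plate median or of vehicle wells; lower values mean less growth of the strain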
Details: S. cerevisiae deletion strains, growth OD

Measured: normalized growth

NC(=O)CNCCC(c1ccccc1)c1ccccc1
inactive: locus YAL040C, strain CLN3, active compounds read low 0.962 | locus YCL061C, strain MRC1 (second series), active compounds read low 0.987 | locus YDR363W, strain ESC2, active compounds read low 0.965 | locus YER002W, strain NOP16, active compounds read low 0.969 | locus YGR078C, strain PAC10, active compounds read low 0.993 | locus YGR229C, strain SMI1, active compounds read low 0.895 | locus YNL153C, strain GIM3, active compounds read low 1.04 | locus YNL175C, strain NOP13, active compounds read low 0.993 | locus YNL197C, strain WHI3, active compounds read low 1.01 | locus YNL224C, strain SQS1, active compounds read low 0.991 | locus YOR083W, strain WHI5 (second series), active compounds read low 1.03 | locus YPL241C, strain CIN2, active compounds read low 0.984
